Screening data deposited in PubChem BioAssay by several laboratories.
Rows were chosen to be rich in hits. Some 3.1% of all compounds tested hit in one or more screens of this group.
PAX8 inh HTS = inhibitors of PAX8 transcriptional activity in RMG-I cells; RMG-I TPO-luciferase reporter, SteadyGlo, 24 h; inhibition, % at 12.6 µM; 360,000 compounds, 1.2% hits; AID 652154;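 active = mean replicate inhibition at least 60% with every replicate also reaching 60%; inconclusive = only one of the two criteria is met; inactive = mean below 60% and not all replicates reaching 60%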;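 also: luciferase light reporting Pax8 driven TPO promoter activity; plate controls were median of neutral control wells for no effect and mitoxantrone controls for full effect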
TROY NFkB inh = TROY signaling inhibition; Q293 LMP1-TROYcd NF-kB luciferase reporter, 4 h; inhibition, % at 10 µM; 360,000 compounds, 0.98% hits;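 active = compounds whose plate-normalised and pattern-corrected inhibition of the luciferase reporter signal at the single screening dose is 50% or more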
EWS-Fli inh = inhibitors of EWS/Fli oncoprotein transcriptional activity; AID 651661; inhibition, % at 12.6 µM; 350,000 compounds, 0.67% hits; A673 NR0B1-luciferase reporter, viability-normalised;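 active = mean inhibition of at least 50% after viability correction, with every replicate also passing that limit; inconclusive = mean reaches 50% but only one of two replicates passes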;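 also: firefly luciferase signal divided by Alamar Blue viability fluorescence both relative to DMSO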
EBV LMP1 NFkB = inhibitors of Epstein-Barr LMP1-induced NF-kappaB reporter; LMP1-induced NF-kappaB luciferase reporter cells, luminescence; inhibition, % at 12.5 µM; 350,000 compounds, 0.69% hits; AID 504558; in the data active = inhibition above about 41%; inconclusive = no clear call, values can overlap the other calls;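 also: 0% = neutral control wells and 100% = reference inhibitor control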
LGR2 inh = blocks bursicon-induced cAMP signaling via Drosophila LGR2 | HEK293 LGR2, CRE-luciferase, bursicon-stimulated, 4 h | inhibition, % at 9.99 µM | 380,000 compounds, 0.35% hits;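 active = drop in luminescence signal, shown as inhibition above about 50% in the replicate tests, limit read from the data, passing the limit was not always enough; inconclusive = probably only some replicates passing the limit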;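 also: agonist challenge used bursicon conditioned medium at about half maximal strength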
TWEAK Fn14 block = inhibitors of TWEAK-Fn14 interaction signaling | 360,000 compounds, 2% hits | TWEAK-stimulated Fn14 reporter cells, luciferase luminescence, 8 h | inhibition, % at 10 µM; in the data active = inhibition above about 50%
* hit, by the source's call; ? = inconclusive; . = no result shown.

SMILES	PAX8 inh HTS	TROY NFkB inh	EWS-Fli inh	EBV LMP1 NFkB	LGR2 inh	TWEAK Fn14 block
COc1cccc2c1C(=O)c1c(O)c3c(c(O)c1C2=O)C[C@@](O)(C(=O)CO)C[C@@H]3O[C@H]1C[C@H](N)[C@H](O)[C@H](C)O1	104*	5	47	84*	.	87*
CC=Cc1ccc2n(c1=O)C[C@@H]1[C@@H](CO)[C@H](C(=O)NCCC)N(CC3CC3)[C@H]21 (mixture of isomers)	.	.	1	.	-9	.
COc1cc(N(C)C)ccc1C=c1c2ccccc2n2c1cc(-c1ccccc1)[n+]2C	88*	58*	36	2	79*	88*
Cc1sc(NC(=O)c2ccco2)nc1-c1ccccc1	.	11	.	-36	.	34
CCOC(=O)C1CCN(C(=O)COc2ccc(Br)cc2Br)CC1	-4	-6	-3	-2	-21	-7
CCN(CC)c1ccc(C=Nc2ccc(N(C)C)cc2)c(O)c1	-77	-5	.	-15	.	58*
CN(C)CC(=O)N1[C@H](CO)[C@@H](c2ccccc2)C12CN(Cc1cc(F)ccc1F)C2	6	.	2	.	8	.
CCOC(=O)C1CCCN(C(=O)C(C)(C)Oc2ccc(Cl)cc2)C1 (stereo not drawn)	16	19	4	1	-12	86*
C/C(=N\NC(=O)c1c(C)nc2ccccn12)c1cccc([N+](=O)[O-])c1	-8	20	-2	6	-29	14
NS(=O)(=O)c1ccc(N=Nc2ccc(O)c3ncccc23)cc1	60	19	24	18	7	31
CC(C)NC(=O)N(C)C[C@H]1OCCCC[C@@H](C)Oc2ccc(NC(=O)c3ccncc3)cc2C(=O)N([C@@H](C)CO)C[C@@H]1C	-7	.	-1	.	10	.
CN(C)C(=O)[C@H]1[C@H](CO)[C@H]2Cn3c(ccc(-c4ccccc4F)c3=O)[C@@H]1N2C(=O)c1ccncc1	4	.	-2	.	5	.
CO[C@H]1CC[C@H]2CCN(C)C(=O)[C@@H](C)[C@@H](OC)CN(C)C(=O)c3cc(C#N)ccc3OC[C@@H]1O2	-8	.	-8	.	-11	.
Cn1nccc1C(=O)Nc1ccc2c(c1)OCCO2	-83	56*	-22	-4	24	74*
C[C@@H]1CN([C@@H](C)CO)C(=O)c2cc(NC(=O)Nc3ccc4c(c3)OCO4)ccc2O[C@H]1CN(C)C(=O)Nc1ccc(C(F)(F)F)cc1	1	.	-63	.	11	.
CCc1c(Cc2ccccc2)ncn1CCc1ccccc1OC	78*	.	35	.	1	.
COC(=O)[C@@]12C[C@@H](CC(=O)N3CCN(C(=O)c4ccco4)CC3)C(=O)N(Cc3ccccc3)C1=CCC(C)(C)C2	88*	.	-8	.	-4	.
C[C@@H]1CCCCO[C@@H](CN(C)Cc2ccc(C(F)(F)F)cc2)[C@H](C)CN([C@@H](C)CO)C(=O)c2cc(NC(=O)Cc3ccccc3)ccc2O1	81*	.	14	.	8	.
C[C@@H]1CN([C@@H](C)CO)C(=O)Cc2cc(NC(=O)Cc3ccccc3)ccc2O[C@H]1CN(C)Cc1ccc(C(F)(F)F)cc1	70*	.	.	.	20	.
C[C@H]1CCCCO[C@H](CN(C)Cc2ccc(C(F)(F)F)cc2)[C@@H](C)CN([C@@H](C)CO)C(=O)c2cc(NS(=O)(=O)c3ccc(F)cc3)ccc2O1	89*	.	14	.	11	.
COc1cccc(C(=O)Nc2cc(OC)ccc2NC(=O)c2ccco2)c1	16	-26	.	-5	-11	56*
O=C(CN1CCOCC1)N1CCCCN2[C@@H](CO)[C@@H](c3ccc(-c4ccccc4F)cc3)[C@@H]2C1	-1	.	-12	.	9	.
CC(C)CC(=O)/C=C/n1c(=S)oc2ccccc21	-10	15	.	66*	-28	99*
COc1ccc(NC(=O)N(C)C[C@@H]2Oc3ncc(C#CCC(C)C)cc3C(=O)N([C@@H](C)CO)C[C@@H]2C)cc1	.	.	-6	.	-11	.
COCC(=O)N(C)C[C@H]1Oc2cc(C#CCC3CCCC3)ccc2S(=O)(=O)N([C@@H](C)CO)C[C@@H]1C	73*	.	7	.	11	.
SMILES	PAX8 inh HTS	TROY NFkB inh	EWS-Fli inh	EBV LMP1 NFkB	LGR2 inh	TWEAK Fn14 block
C[C@H](CO)N1C[C@H](C)[C@@H](CN(C)C)Oc2ncc(-c3cccnc3)cc2C1=O	.	.	-10	.	.	.
CC(=C\c1ccccc1)/C=C1/SC(=S)N(CCCC(=O)O)C1=O	12	60*	45	22	8	20
OCCCNc1ncnc2sc3c(c12)CCN(Cc1ccccc1)C3	7	36	-1	-4	0	69*
CC1=CC(=O)c2ccccc2C1=O	2	15	-5	11	-7	10
CCOc1c(Cl)cc(CNc2ccc(S(N)(=O)=O)cc2)cc1OC	0	17	.	5	-2	-2
C[C@@H]1CCCCO[C@@H](CN(C)Cc2ccc(C(=O)O)cc2)[C@H](C)CN([C@@H](C)CO)C(=O)c2cc(NC(=O)Nc3ccc4c(c3)OCO4)ccc2O1	-16	.	-10	.	17	.
O=C(NC(=S)Nc1ncccn1)c1ccccc1Cl	70*	-38	-28	-6	-35	-11
Cc1ccc(NCc2nnc(SCC(=O)c3ccc4c(c3)OCCO4)o2)c(C)c1	.	77*	10	-5	7	31
CC=Cc1ccc2n(c1=O)C[C@H]1[C@H](CO)[C@@H](C(=O)NCCc3cn(C)cn3)N(C(=O)C3CCCC3)[C@@H]21 (mixture of isomers)	-2	.	-4	.	7	.
CC1=NN(C(C#N)c2ccccc2C)C(C)(C)C1 (stereo not drawn)	3	2	6	7	-1	0
CCOc1ccccc1CNC(=O)C1CCN(c2nnc(C)c3c(C)n(-c4ccc(C)cc4)nc23)CC1	79*	-28	59*	-1	16	-13
CCCC#Cc1cnc2c(c1)C(=O)N([C@H](C)CO)C[C@H](C)[C@H](CN(C)S(C)(=O)=O)O2	.	.	-14	.	-6	.
CNC[C@@H]1Oc2c(NC(=O)NC(C)C)cccc2C(=O)N([C@@H](C)CO)C[C@H]1C	.	.	-1	.	-8	.
COc1ccc(N/C=C/C(=O)c2ccccc2)cc1	-75	40	39	2	65*	90*
O=C(c1cc(-c2ccc(Cl)c(Cl)c2)on1)N1CCCCCC1	-132	-27	-74	-42	-25	-19
Cc1noc(C)c1NC(=O)Nc1ccc2c(c1)C(=O)N([C@H](C)CO)C[C@H](C)[C@@H](CN(C)S(=O)(=O)c1cn(C)cn1)OCCCC[C@H](C)O2	-21	.	-4	.	13	.
COCC(=O)N1CCCC(CNS(=O)(=O)c2ccc(OC)cc2)C1 (stereo not drawn)	2	71*	11	-1	33	-9
C[C@H]1CN([C@@H](C)CO)C(=O)c2cc(C#CC3CCCCC3)cnc2O[C@@H]1CN(C)C(=O)C1CCCCC1	.	.	19	.	-15	.
O=C(C[C@@H]1CC[C@@H]2[C@H](COC[C@@H](O)CN2C(=O)Nc2ccccc2)O1)NCCc1ccncc1	-11	.	-10	.	-6	.
CCN(CC)c1ccc(/C=C/c2cccc[n+]2C)c(OC)c1	95*	44	11	38	26	49
CCC(=O)N1CC2(C1)[C@H](c1ccc(-c3cccc(F)c3)cc1)[C@H](CO)N2CC1CC1	11	.	0	.	1	.
COc1cc(/C=C(\C#N)c2ccccn2)ccc1OCc1ccccc1Cl	-13	-10	-4	70*	-17	20
Cc1cccc(NCc2ccc(O)c3ncccc23)c1C	99*	20	47	-5	-8	36
